This passage reports synaptosome phagocytic index results from the supplement of paper PMC12339681.

Where a name gives a salt, the structure may show the parent alone.

This assay relates to PBMC-derived induced microglia-like cells (piMGLC). Nature of the assay: synaptosome phagocytic index relative to DMSO control (fraction of DMSO); higher = more phagocytosis. The conditions noted are these: concentration: 10 uM (2 uM for compounds listed in Table S2); pretreatment time: 24 h; assay time: 3 h.
For `CNCC[C@@H](Oc1ccccc1C)c1ccccc1` [Atomoxetine_(hydrochloride)], the synaptosome phagocytic index came to 1.16.

In the case of `Nc1nc(Cl)nc2c1ncn2[C@H]1C[C@H](O)[C@@H](CO)O1` [Cladribine], the synaptosome phagocytic index came out at 1.1.

Consider `O=S1(=O)N[C@H]2CCCN2c2ccccc21`, for which the synaptosome phagocytic index is 0.742.

Regarding `CN(C)CCOc1ccc(-c2nc(-c3ccncc3)c(-c3ccc4c(c3)CC/C4=N\O)[nH]2)cc1`, the synaptosome phagocytic index amounted to 0.684.

Consider `Cc1nc(-c2cccnc2)sc1C(=O)Nc1ccccc1-c1cn2c(CN3CCOCC3)csc2n1`, for which the synaptosome phagocytic index is 0.157.

With `C[C@H](Cn1cnc2c(N)ncnc21)OCP(=O)(O)O` [Tenofovir], the synaptosome phagocytic index was 0.906.

For `CCCCOc1ccc(C(=O)CCN2CCCCC2)cc1` [Dyclonine_(hydrochloride)], the synaptosome phagocytic index is 0.68.

Turning to `CNS(=O)(=O)Cc1ccc2[nH]cc(CCN(C)C)c2c1` [Sumatriptan_(succinate)], the synaptosome phagocytic index was 0.992.

As for `Cn1ncc(-c2nn(C)c3ncnc(N4CCC4)c23)c1-c1ccc(C(F)(F)F)cc1`, the synaptosome phagocytic index came to 0.505.

`CCOC(=O)C1=CCCC[C@H]1S(=O)(=O)Nc1ccc(F)cc1Cl` [Resatorvid]: the synaptosome phagocytic index worked out at 0.156.

Consider `O=C(O)c1ccccc1O` [Salicylic_acid], for which the synaptosome phagocytic index was 0.557.

Regarding `Nc1cccc2c1C(=O)N(C1CCC(=O)NC1=O)C2=O` (stereo not given) [Pomalidomide], the synaptosome phagocytic index stood at 0.545.

Take `Nc1nc2c(ncn2COCCO)c(=O)[nH]1` [Acyclovir]: the synaptosome phagocytic index worked out at 0.731.

Consider `CCNc1nc(Nc2cc(F)c(C(=O)N3CCOCC3)cc2OC)ncc1C(F)(F)F` [GNE-7915_(tosylate)], for which the synaptosome phagocytic index amounted to 0.359.

`COCCOC(=O)C1=C(C)NC(C)=C(C(=O)OC(C)C)C1c1cccc([N+](=O)[O-])c1` (stereo not given) [Nimodipine]: the synaptosome phagocytic index amounted to 0.85.
